Drawing on PubChem BioAssay (EPA / NIEHS), this text covers outcome and AC50 for 40 compounds.

The structures appear in SMILES notation. Where “and” joins values, the source holds several entries; their conditions need not be identical. Equal entries are not always repeated. Calls of active or inactive are those of the source. Rule for the calls: active = hit-call score of the fitted dose curve at least 0.9, where 1 is the maximum; inactive = score below 0.9.

Read-out in the test: Interleukin-8 (IL8), CXCL8 (gene 3576)
Nature of the test: BSK_hDFCGF_IL8: BioMAP Diversity Plus: hDFCGF Assay for Interleukin-8 (IL8) Biomarker Activity (AID 2283058). The following applies: primary human foreskin fibroblasts; actives raise or lower the signal. The protocol: BSK_hDFCGF is a cell-based, multiplexed-readout assay that uses foreskin fibroblast, a human skin primary cell, with measurements taken at 24 hours after chemical dosing in a 96-well plate.BSK_hDFCGF_IL8 is an assay component measured in the BSK_hDFCGF assay. It measures IL-8 antibody related to regulation of gene expression using ELISA technology.Data from the assay component BSK_hDFCGF_IL8 was analyzed into 1 assay endpoint. This assay endpoint, BSK_hDFCGF_IL8, was analyzed with bidirectional fitting relative to DMSO as the negative control and baseline of activity. Using a type of binding reporter, gain or loss-of-signal activity can be used to understand changes in the signaling as they relate to the gene CXCL8. Furthermore, this assay endpoint can be referred to as a primary readout, because this assay has produced multiple assay endpoints where this one serves a signaling function. To generalize the intended target to other relatable targets, this assay endpoint is annotated to the cytokine intended target family, where the subfamily is interleukins.
The levels of cell surface (or secreted, indicated by the prefix "s") biomarker endpoints were measured by ELISA. Overt cytotoxicity to cells in confluent adherent cultures (all systems other than the BT system) was assessed by measuring total protein levels using sulforhodamine B (SRB) staining in parallel cultures at the time of biomarker measurements, indicated as SRB endpoints. For proliferation assays for adherent cell types, individual cell types are cultured at sub-confluence and relative cell numbers quantified by SRB staining at time points optimized for each system (48 h: 3C and CASM3C systems; 72 h: BT and HDF3CGF systems; 96 h: SAg system). SRB was performed by staining cells with 0.1% SRB after fixation with 10% TCA and reading wells at 560 nm.Viability and proliferation of PBMC (T cells) was quantified by Alamar Blue reduction for the SAg and BT systems. For PBMC viability (referred to as PBMC Cytotoxicity within the assay endpoint names), cells were plated (75,000/well in a 96-well plate) and then chemical samples added for 1 h before addition of activators, SEB and TSST-1 (20 ng/mL final concentration each). Cells were incubated for 90 h. Then, Alamar Blue (20 uL/well) (Invitrogen, Cat DAL1100) was added for 6 h, and the plates were read with a fluorescence microplate reader at 546/580 nm (excitation/emission). For PBMC proliferation, cells were plated and activated as above but incubated for only 16 h prior to addition of Alamar Blue. Plates were read after 6 h.
Turning to `ClCC(Cl)CCl`, the outcome was inactive. Consider `CC(C)(C)c1cc(O)ccc1O`, for which the AC50 – broadly, the concentration giving half of the maximal activity seen – is 9.21 µM (active). On the same count and under the same terms, the value for `CCC(C)(C)c1ccc(O)c(C(C)(C)CC)c1` was 10.4 µM (active).

Regarding `Nc1cccc2ccccc12`, the outcome was inactive. Regarding `CC(C)(c1ccccc1)c1ccc(O)c(C(C)(C)c2ccccc2)c1`, the AC50 was 5.4 µM (active). On to `C(=NC1CCCCC1)=NC1CCCCC1`, for which the AC50 is 32.4 µM (active). Turning to `COP(=S)(OC)Oc1c(Cl)cc(C)cc1Cl`, the outcome was inactive. On to `O=C(O)C(F)(F)C(F)(F)C(F)(F)C(F)(F)C(F)(F)C(F)(F)C(F)(F)C(F)(F)C(F)(F)C(F)(F)F`, for which the AC50 is 13.1 µM (active) and 6.18 µM (active) and 6.3 µM (active). As for `CC(=O)C(Cl)C(=O)N(C)C` (stereo not given), the outcome was inactive. The same measure, in the same setting: the result for `O=C(O)C(Cl)(Cl)Cl` reads “inactive”. `CC(C)(C)CC(C)(C)c1ccc(O)cc1`: the concentration at half-maximal activity (AC50) is 10.6 µM (active). Same read-out and setting: the result for `CC(=O)[O][Hg][c]1ccccc1` reads 0.148 µM (active). `CCC(=O)C(CC(C)N(C)C)(c1ccccc1)c1ccccc1` (stereo not given): the outcome was inactive. Consider `C[C@@H]1C[C@@H]([C@H](O)CC2CC(=O)NC(=O)C2)C(=O)[C@@H](C)C1`, for which the AC50 is 7.54 µM (active). With `OCc1ccco1`, the outcome was inactive.

For `Nc1ncc([N+](=O)[O-])s1`, the outcome was inactive. Still for that read-out and setting: the value for `CCCCCCCCC(=O)NCc1ccc(O)c(OC)c1` was “inactive”; that for `CCOC(=O)/C=C(C)/C=C/C[C@@H](C)CCCC(C)C` was “inactive”; that for `CC1(C)Cc2cccc(O)c2O1` was “inactive”. Take `CC(C)c1ccc(CO)cc1`: the outcome was inactive.

Regarding `ClC1=C(Cl)[C@]2(Cl)[C@H]3[C@H]([C@H]4C=C[C@H]3C4)[C@@]1(Cl)C2(Cl)Cl`, the result was inactive.

As for `COc1cc(OC)nc(NC(=O)NS(=O)(=O)c2ncccc2C(=O)N(C)C)n1`, the outcome was inactive.

`Cc1ccccc1N`: the result was inactive. On to `C=CC(=O)OCCCCCC(C)C`, for which the outcome was inactive.

Consider `Oc1ccc(-c2ccccc2)cc1`, for which the result was inactive. On the same count and under the same terms, the value for `Oc1c(I)cc(I)cc1I` was “inactive”; that for `COP(=S)(OC)Oc1cc(Cl)c(Cl)cc1Cl` was “inactive”; that for `ClC(Cl)=C(Cl)C(Cl)=C(Cl)Cl` was “inactive”. Still for that read-out and setting: the value for `CCOP(=S)(OCC)Oc1ccc(S(C)=O)cc1` (stereo not given) was “inactive”. Turning to `Cn1sc(Cl)cc1=O`, the AC50 is 37.9 µM (active).

In the case of `O=c1[nH]c(=O)[nH]c(=O)[nH]1`, the outcome was inactive. As to `CC12CC1(C)C(=O)N(c1cc(Cl)cc(Cl)c1)C2=O` (stereo not given), the result was inactive. In the case of `CCOP(=S)(OCC)Oc1nc(Cl)c(Cl)cc1Cl`, the result was inactive. On the same count and under the same terms, the value for `COC(=O)c1sccc1S(=O)(=O)NC(=O)Nc1nc(C)nc(OC)n1` was “inactive”. The same measure, in the same setting: the value for `O=C(O)C(F)(F)C(F)(F)C(F)(F)C(F)(F)C(F)(F)C(F)(F)F` was “inactive”. Still for that read-out and setting: the result for `CCOP(=S)(OCC)SCSP(=S)(OCC)OCC` reads “inactive”; that for `O=[N+]([O-])c1ccc(O)c([N+](=O)[O-])c1`, “inactive”.

Consider `COC(=O)Cc1ccccc1`, for which the outcome was inactive. Turning to `CCCCC(CC)CO[N+](=O)[O-]` (stereo not given), the outcome was inactive. The same measure, in the same setting: the value for `COC[C@H](C)N(C(=O)CCl)c1c(C)csc1C` was “inactive”.
